Source: PubChem (several laboratories)
Most compounds without a hit are left out; they make up all but 3.9% or so of the library.
PLC-gamma1 inh: PLC-gamma1 enzyme inhibitors, primary screen, biochemical, fluorescence, purified enzyme | 1-phosphatidylinositol 4,5-bisphosphate phosphodiesterase gamma-1 (Homo sapiens), P19174 | fluorogenic substrate | inhibition, % at 12.2 µM | 0.84% of 370,000 active | AID 720700, 2013; in the data active = inhibition above about 9.5%
Target sequence (P19174 whole entry, looked up): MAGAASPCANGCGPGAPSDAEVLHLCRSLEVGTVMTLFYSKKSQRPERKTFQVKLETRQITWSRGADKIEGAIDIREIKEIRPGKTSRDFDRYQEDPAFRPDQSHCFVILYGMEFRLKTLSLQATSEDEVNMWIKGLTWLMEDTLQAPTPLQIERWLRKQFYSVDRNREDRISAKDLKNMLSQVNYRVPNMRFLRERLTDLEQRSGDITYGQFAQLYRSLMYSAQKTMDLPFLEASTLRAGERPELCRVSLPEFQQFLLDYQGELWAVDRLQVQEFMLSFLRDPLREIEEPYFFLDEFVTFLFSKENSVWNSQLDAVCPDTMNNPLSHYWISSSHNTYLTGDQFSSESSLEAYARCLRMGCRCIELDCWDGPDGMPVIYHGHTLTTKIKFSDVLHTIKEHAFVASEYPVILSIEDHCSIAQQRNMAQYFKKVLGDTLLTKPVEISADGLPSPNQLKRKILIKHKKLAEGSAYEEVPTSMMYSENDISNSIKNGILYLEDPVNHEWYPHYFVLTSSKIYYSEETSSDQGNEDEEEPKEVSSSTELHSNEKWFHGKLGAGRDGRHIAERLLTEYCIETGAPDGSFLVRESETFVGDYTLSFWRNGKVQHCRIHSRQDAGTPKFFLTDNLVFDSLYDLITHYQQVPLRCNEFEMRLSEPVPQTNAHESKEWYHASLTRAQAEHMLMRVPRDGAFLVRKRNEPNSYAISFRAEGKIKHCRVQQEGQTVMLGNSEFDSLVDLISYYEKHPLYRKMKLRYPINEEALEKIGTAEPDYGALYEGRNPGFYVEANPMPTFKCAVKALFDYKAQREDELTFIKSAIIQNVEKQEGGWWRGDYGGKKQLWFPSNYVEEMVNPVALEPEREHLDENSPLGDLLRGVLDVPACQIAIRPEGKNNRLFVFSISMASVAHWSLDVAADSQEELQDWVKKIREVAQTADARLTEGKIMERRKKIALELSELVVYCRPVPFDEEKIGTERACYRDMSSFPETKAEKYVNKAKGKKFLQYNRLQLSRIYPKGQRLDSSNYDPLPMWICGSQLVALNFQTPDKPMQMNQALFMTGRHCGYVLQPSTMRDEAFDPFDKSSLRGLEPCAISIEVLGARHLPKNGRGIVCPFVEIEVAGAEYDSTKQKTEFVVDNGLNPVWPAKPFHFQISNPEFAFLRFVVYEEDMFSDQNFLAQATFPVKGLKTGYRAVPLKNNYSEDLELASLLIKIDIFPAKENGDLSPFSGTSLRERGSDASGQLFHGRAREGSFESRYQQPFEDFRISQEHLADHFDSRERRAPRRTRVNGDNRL
PLC-beta3 inh: human PLC-beta3 inhibitors, primary screen, biochemical, fluorescence. 0.18% of 370,000 active. AID 720704, 2013. inhibition, % at 12.2 µM. 1-phosphatidylinositol 4,5-bisphosphate phosphodiesterase beta-3 (Homo sapiens), Q01970. Purified PLC-beta3, fluorogenic substrate; in the data active = inhibition above about 11%;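 note: 0% = median of compound wells on plate and 100% = full blocker control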
HIF act: HIF pathway transcriptional activators, primary screen, cell-based, U2OS HRE-luciferase, luminescence | U2OS HRE-luciferase reporter; normalized: DMSO 0%, desferrioxamine 100% | activation, % at 7.5 µM (by protocol) | 0.32% of 300,000 active;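 active = mean activation of at least 10% of the iron chelator positive control signal, with at least half of replicates also reaching 10%; inconclusive = mean and replicate majority disagree about reaching 10%; inactive = mean and most replicates under 10%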
Yeast superoxide: reduction of superoxide in aged yeast, primary screen, HTS; S. cerevisiae aged cells, superoxide DHE fluorescence; hits give low values; superoxide response (% of plate mean), % at 10 µM; 0.18% of 330,000 active;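 active = superoxide response under a set limit, about three screen SD below normal, cut at about 65% in these data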;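 note: yeast aged for seven days with compound at 30 °C before DHE staining; 100% = average MFI of all compound-treated wells on the plate with controls excluded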
AHR act: AHR activators, primary screen, cell-based, luminescence, luciferase reporter, human; Aryl hydrocarbon receptor (Homo sapiens), P35869; AHR-responsive luciferase reporter cells; activation, % at 5 µM; 2.5% of 320,000 active; AID 2796, 2010; in the data active = activation above about 47%;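 note: 0% = vehicle wells and 100% = reference agonist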
sPLA2-III inh: human group III sPLA2 inhibitors, primary screen, biochemical, QFRET, BODIPY PC-A2 liposome substrate; Group 3 secretory phospholipase A2 (Homo sapiens), Q9NZ20; QFRET BODIPY PC-A2 liposome hydrolysis, fluorescence; inhibition, % at 12.2 µM; 0.56% of 370,000 active;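 active = inhibition above mean plus 3 SD of compounds lying within the high and low control bounds, cut at about 19% in these data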;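 note: 0% = median of test compound wells and 100% = no enzyme DMSO wells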
AHR act confirm: AHR activators, confirmation, cell-based, luminescence, luciferase reporter, human; shares compounds with AHR act; human cells, AHR-responsive luciferase reporter; activation, % at 9 µM; 87% of 2,300 active; in the data active = activation above about 49%;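 note: HepG2 hepatoma cells carrying a DRE-driven firefly luciferase reporter; 0% = vehicle wells and 100% = reference agonist wells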
PXR counter: human PXR activators, counter-screen for AHR activator project, cell-based, luciferase luminescence; shares compounds with AHR act; cell-based PXR reporter; activation, % at 11.6 µM; 88% of 2,300 active; in the data active = activation above about 11%;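 note: human hepatoma DPX-2 cells expressing full-length human PXR; 0% = DMSO and 100% = reference agonist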
The depositor's hits bear a star; u = inconclusive; x = no result shown.

SMILES | PLC-gamma1 inh | PLC-beta3 inh | HIF act | Yeast superoxide | AHR act | sPLA2-III inh | AHR act confirm | PXR counter
CCCCN1CCN(C(=O)c2cn(C(C)c3ccccc3)nn2)CC1 (stereo not given) | 0 | 1 | x | x | x | 1 | x | x
COc1ccccc1N(CC(=O)Nc1ccc(S(=O)(=O)N2CCOCC2)cc1)S(C)(=O)=O | 0 | -7 | -17 | 105 | 1 | 1 | x | x
C(=N\Nc1nc2ccccc2[nH]1)/c1ccncc1 | -12 | -12 | 3 | 98 | 108* | 9 | 114* | 11*
O=C(Nc1ccc2c(c1)OCO2)c1ccccc1 | -1 | -6 | -23 | 98 | 101* | 0 | 52* | 24*
Nc1nc2ccc(Cl)cc2c2nc(-c3ccco3)nn12 | x | x | -1 | 98 | 107* | x | 248* | 34*
COc1ccc(-c2sc3cc4c(cc3c2C#Cc2cncn2C)OCO4)cc1 | -14 | -22 | x | 119 | 82* | -9 | 103* | 15*
Cn1cc(/C=C(\C#N)C(=O)Nc2ccccc2O)c2ccccc21 | x | x | 4 | 91 | 14 | x | x | x
C=CCNc1nc(N)c([N+](=O)[O-])c(Nc2cccc(Cl)c2)n1 | -1 | 0 | 0 | 111 | 89* | -3 | 132* | 13*
Cc1nc2ccccn2c1C(=O)Nc1ccc(Cl)cc1 | -3 | 2 | 2 | 91 | 91* | 3 | 152* | 16*
Nc1nc(SCc2ccccc2)n[nH]1 | 4 | 0 | 0 | 115 | -1 | -1 | x | x
CC(C)c1ccc2oc(=O)cc(CN3CCCCC3)c2c1 | -2 | -9 | -1 | 97 | 10 | -1 | x | x
Cc1cccc(C(=O)NCc2ccco2)c1 | -2 | -4 | -24 | 107 | 7 | 5 | x | x
Cc1nc(N)sc1-c1csc(Nc2ccccc2)n1 | -11 | -18 | -2 | 123 | 81* | 6 | 147* | 20*
O=C(CSc1nc2ccccc2[nH]1)Nc1ccc(F)cc1 | -4 | -3 | 0 | 106 | -2 | -6 | x | x
Cc1ccc(C(=O)N=c2sccn2C)cc1C | -16 | -28 | 3 | 101 | 194* | -4 | 136* | 41*
O=C1N/C(=N\c2ccccn2)SC1Cc1ccccc1Cl (stereo not given) | -3 | -6 | 0 | 123 | 80* | -7 | 89* | 34*
O=C(N/N=C/c1ccccc1)c1n[nH]c2c1CCCC2 | 8 | 0 | 2 | 103 | 4 | 6 | x | x
O=C(COc1cccnc1[N+](=O)[O-])c1c[nH]c2ccccc12 | -1 | -7 | 0 | 94 | 87* | -9 | 108* | 16*
O=C1CSC(c2ccc(F)cc2)N1c1nc2ccccc2s1 (stereo not given) | 4 | 2 | 0 | 70 | 149* | -8 | 98* | 63*
O=CN/N=C/c1c(O)ccc2ccccc12 | -3 | -8 | -1 | 136 | 11 | -2 | x | x
O=c1cc(-c2ccncc2)oc2c1ccc1ccccc12 | -175 | -246 | -1 | 104 | 12 | 6 | x | x
CC1CN(Cc2ccccc2)C(=O)N(c2ccccc2)C1=O (stereo not given) | 1 | 3 | x | x | x | 1 | x | x
COc1ccc(-c2csc(Nc3cc(C)ccn3)n2)cc1OC | 1 | -15 | 3 | 106 | -3 | 8 | x | x
CC1(C(=O)Nc2cccc(C#N)c2)CCN1C(=O)c1ccccc1CCc1ccccc1 (stereo not given) | 2 | -1 | x | x | x | -1 | x | x
FC(F)(F)c1cc(-c2ccc3c(c2)OCO3)nc(NCc2ccco2)n1 | -96 | -113 | 0 | 91 | 91* | -7 | 75* | 26*
CCN(CC)S(=O)(=O)c1cc(C(=O)N=c2sccn2C)ccc1OC | -3 | -21 | 0 | 85 | 100* | 3 | 87* | 125*
